In PubChem BioAssay AID2685 (National Center for Advancing Translational Sciences (NCATS), 2010) one finds Potency, cell number change and lipid storage change, negative = inhibition data, which are given here for 49 molecules.

Among all 320,000 compounds or so, about 2,100 (0.66%) were called active. About 53% were inconclusive and are not listed. Calls follow the shape of the dose curve; as a rule, active = well fitted inhibition curve with a large enough effect in the signal ratio, with a control signal flat (not every such curve was filed as active); inconclusive = small, poorly fitted or top-dose-only effect, or effect the other way, or a change in a side signal; inactive = flat fitted curve, though single readings scatter; the % refers to the signal ratio. Many of the other results were omitted from the sample, so actives are more common in it than they were.
Potency is read from the fitted curve at half-maximal effect.

The experiment is described as follows: qHTS Assay for Lipid Storage Modulators in Drosophila S3 Cells.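 As to cell number change: cells counted by Cell Tracker Red CMTPX staining in the red channel.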 As to lipid storage change, negative = inhibition: % is scaled to controls: 0 for no effect and ±100 for the full control effect. To be noted: BODIPY lipid droplet fluorescence, 18-24 h, cells fed with added oleic acid; cell number change: measured here: cell count max response; series mostly up to 46.1 µM. The procedure, abridged: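 Drosophila S3 cells got compounds at several concentrations plus oleic acid (400 uM solution). Laser-scanning cytometry with 488 nm excitation read lipid droplets at 500-530 nm and cells at 575-640 nm. Percent activity was relative to 20 uM Triacsin C.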
Consider `CNC(=O)c1ccc(NC(=O)CC23CC4CC(CC(C4)C2)C3)cc1`, for which the Potency result was “inactive” and the cell number change turned out to be 12.8%. For `COc1ccc(N2CCn3c2nc2c3c(=O)n(CCN3CCOCC3)c(=O)n2C)cc1`, in that order: “inactive” and -1.98%.

As for `O=C(O)CCn1c2ccccc2c2nc3ccccc3nc21`, the Potency entry was “inactive” and the cell number change was -11.8%. In the case of `CN(CC(=O)Nc1cccc(F)c1)C(=O)c1cccc2ccccc12`, the Potency is 5.8 µM (active) and the cell number change is -19.1%. For `COc1ccc(Cl)cc1NC(=O)CN(C)CC(=O)N1CC(=O)Nc2ccccc21`, in that order: 1.3 µM (active) and -5.42%. For the molecule `CCCCCN(C(=O)CN1CCC(Cc2ccccc2)CC1)c1c(N)n(CCCC)c(=O)[nH]c1=O`, the Potency entry is “inactive” and the cell number change was 27.6%. For `CCOc1cccc(/C(O)=C2/C(=O)C(=O)N(CCOC)C2c2ccco2)c1` (stereo not drawn) the same measures were “inactive” and 3.12%. Turning to `COc1ccccc1CN(C)C(=O)CN1C(=O)c2ccccc2C1=O`, the Potency result was “inactive” and the cell number change is 14.5%. For `COC(=O)COc1ccc(S(=O)(=O)N2CCc3ccccc3C2)cc1`, in that order: 7.31 µM (active) and 22.6%. In the case of `O=C(NC1CCCC1)C(c1ccc(Cl)cc1)N(C(=O)c1csnn1)C1CC1` (stereo not drawn), the Potency result is “inactive” and the cell number change was 12.1%. For `CCOC(=O)[C@H]1[C@H]2COc3cc(OC)ccc3[C@@H]2N2C(=O)c3cc(OC)ccc3NC(=O)[C@@]12C` the same measures were “inactive” and -12.2%. Take `COc1ccc(C2C(C(=O)NCc3ccccn3)c3ccccc3C(=O)N2C)cc1OC` (stereo not drawn): the Potency entry was “inactive”.

On to `CCS(=O)(=O)N1Cc2ccccc2CC1C(=O)Nc1ccc(NC(C)=O)cc1` (stereo not drawn), for which the Potency entry was “inactive”.

Consider `CCOc1ncccc1C(=O)Nc1cccc(C(=O)Nc2cccc(S(=O)(=O)CCO)c2)c1`, for which the Potency result was “inactive” and the cell number change was -9.36%. As to `CC(C)CC(=O)Nc1ccc(C(=O)CN2CCN(c3ccc(O)cc3)CC2)cc1`, the Potency was 4.61 µM (active) and the cell number change was -10.4%. Take `CSc1ccc(/C=C/C(=O)c2ccc(NC(C)=O)cc2)cc1`: the Potency entry was “inactive”. With `COc1ccc(-c2csc3ncn(-c4cccc(C)c4)c(=O)c23)cc1OC`, the Potency result is “inactive” and the cell number change is 14.7%.

As to `COc1ccc(CNC(C)C23CC4CC(CC(C4)C2)C3)c(OC)c1OC` (stereo not drawn), the Potency entry was “inactive” and the cell number change was 0.296%.

For `Fc1cccc(NC(=S)NC2CCCCCCC2)c1`, the Potency entry is “inactive” and the cell number change amounted to -22.8%. Turning to `CCOC(=O)c1cccc(NC(=O)CNC(=O)C2CCCCC2)c1`, the Potency entry was “inactive” and the cell number change is 12.1%. In the case of `N#Cc1ccc(-c2ccc(OCC(=O)Nc3cccnc3)cc2)cc1`, the Potency was 13 µM (active) and the cell number change is -11.3%. In the case of `COc1ccc(NC(=O)NCCCCc2ccccc2)cc1`, the Potency result was “inactive” and the cell number change was -11.6%. As to `CN(C)c1nc(NCc2ccccc2)nc(N/N=C/c2ccc(Cl)cc2Cl)n1`, the Potency result is “inactive” and the cell number change worked out at -26.7%.

Turning to `CSCCC(NC(=O)c1ccc(Cl)cc1Cl)C(=O)N(C)Cc1nc2ccccc2c(=O)[nH]1` (stereo not drawn), the lipid storage change, negative = inhibition is 1.6% [at 0.0737 µM] (inactive). In the case of `CCn1cc(CN2CCC(n3nccc3NC(=O)c3ccc(OC)cc3)CC2)cn1`, the Potency result is “inactive” and the cell number change is -5.94%. For the molecule `CCc1cc(=O)oc2cc(C)cc(OC(C)C(=O)NC3CC(C)(C)NC(C)(C)C3)c12` (stereo not drawn), the Potency result was “inactive” and the cell number change worked out at 17.3%.

Consider `Cc1ccc2c(n1)CC(C)(C)C/C2=N\O`, for which the Potency result was “inactive” and the cell number change worked out at 3.94%. For `COC(=O)CCC(=O)NN1C(=O)c2ccccc2C1=O`, the Potency result was “inactive” and the cell number change was 9.79%. For `COc1cc(C(=O)NC(c2ccccc2)c2ccccc2)cc(Cl)c1OC`, the Potency result was “inactive” and the cell number change turned out to be 14.2%. Regarding `O=C(N/N=C1\CCCCc2ccccc21)c1ccccn1`, the Potency result is “inactive” and the cell number change was found to be 8.38%. For `COc1ccc([C@H]2CC(=O)C=C(c3ccc(C)c(F)c3)C2)cc1`, in that order: “inactive” and -9.27%. For `O=C(Cc1ccc(F)cc1)N1CCN(c2ccc([N+](=O)[O-])cc2)CC1`, in that order: “inactive” and 11.6%. As for `COc1ccc(-c2cc(=O)oc3c(C)c(OCC(=O)N(C)C)ccc23)cc1`, the Potency result is “inactive”. Regarding `Cc1ccc(N(Cc2ccccc2)C(=O)c2cccc(S(=O)(=O)N3CCN(C)CC3)c2)cc1`, the Potency entry is “inactive” and the cell number change was -1.81%. For `COc1ccc(S(=O)(=O)Oc2ccccc2C(=S)N2CCOCC2)cc1` the same measures were 1.46 µM (active) and -29.9%.

`CCOC(=O)c1c(NC(=O)c2ccccc2C(=O)O)sc2c1CCC2`: the Potency entry was “inactive” and the cell number change was 7.14%. For `Cc1c(C(=O)N2CCCCC2)c(S(=O)(=O)NCCc2ccccc2)c(C)n1C` the same measures were “inactive” and -0.59%.

On to `COCc1ccc(C(=O)Nc2ccccc2C(=O)NCc2cccnc2)cc1`, for which the Potency entry is “inactive” and the cell number change was determined as 10.3%. As to `Cc1nc2ccccn2c1C(=O)N/N=C/c1ccccc1`, the Potency entry was “inactive” and the cell number change was 9.24%. With `CC1=[N+]([O-])C(C)(C)C(C)N(O)C1=O` (stereo not drawn), the Potency result is “inactive” and the cell number change was found to be 1.53%.

As to `CCOC1=C/C(=C/c2c(N)n3nc(CC(=O)N4CCCC4)sc3nc2=O)C=CC1=O`, the Potency result was “inactive” and the cell number change was -5.2%. Consider `CC(C#N)Sc1nnc(-c2ccccc2F)n1C1CC1` (stereo not drawn), for which the Potency result is “inactive” and the cell number change is 7.26%. For `COC(=O)c1cccc(NC(=O)C(C)(C)C)c1`, in that order: “inactive” and -0.276%. For `Cc1nc(C)c(C(=O)Nc2ccccc2)s1`, in that order: “inactive” and 13.8%.

Take `Cc1ccc(S(=O)(=O)C2(C(=O)N3CCN(c4ccccc4F)CC3)CC2)cc1`: the Potency is 0.731 µM (active) and the cell number change came out at -5.26%. On to `CC(C)(C)C(=O)NCCN1C(=O)S/C(=C\c2ccc([N+](=O)[O-])cc2)C1=O`, for which the Potency is 11.6 µM (active) and the cell number change was -4.32%. For `COC(=O)Nc1ccc(Cn2cc(C(F)(F)F)ccc2=O)cc1`, in that order: “inactive” and 17.3%. For `CCN(CC)C(=O)c1cccc(NC(=O)CC23CC4CC(CC(C4)C2)C3)c1` the same measures were 0.231 µM (active) and 17.9%.

As to `COCCN(C(=O)CCl)C(C(=O)NC1CCCCC1)c1ccccc1C` (stereo not drawn), the Potency was 23.1 µM (active) and the cell number change was found to be -11.6%.
